The source of these data is article PMC4336329 (PLoS ONE, 2015).

Screen size: about 310,000 compounds; about 14,000 (4.5%) showed an effect of 50% or more. The effect is printed as a negative number. Many of the other results were omitted from the sample, so strong results are more common in it than they were.
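Also: peak tail current of the secondary pulse compared with the same well before compound.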

Chain of human ether-à-go-go-related gene (hERG) potassium channel (Q12809 whole entry, looked up): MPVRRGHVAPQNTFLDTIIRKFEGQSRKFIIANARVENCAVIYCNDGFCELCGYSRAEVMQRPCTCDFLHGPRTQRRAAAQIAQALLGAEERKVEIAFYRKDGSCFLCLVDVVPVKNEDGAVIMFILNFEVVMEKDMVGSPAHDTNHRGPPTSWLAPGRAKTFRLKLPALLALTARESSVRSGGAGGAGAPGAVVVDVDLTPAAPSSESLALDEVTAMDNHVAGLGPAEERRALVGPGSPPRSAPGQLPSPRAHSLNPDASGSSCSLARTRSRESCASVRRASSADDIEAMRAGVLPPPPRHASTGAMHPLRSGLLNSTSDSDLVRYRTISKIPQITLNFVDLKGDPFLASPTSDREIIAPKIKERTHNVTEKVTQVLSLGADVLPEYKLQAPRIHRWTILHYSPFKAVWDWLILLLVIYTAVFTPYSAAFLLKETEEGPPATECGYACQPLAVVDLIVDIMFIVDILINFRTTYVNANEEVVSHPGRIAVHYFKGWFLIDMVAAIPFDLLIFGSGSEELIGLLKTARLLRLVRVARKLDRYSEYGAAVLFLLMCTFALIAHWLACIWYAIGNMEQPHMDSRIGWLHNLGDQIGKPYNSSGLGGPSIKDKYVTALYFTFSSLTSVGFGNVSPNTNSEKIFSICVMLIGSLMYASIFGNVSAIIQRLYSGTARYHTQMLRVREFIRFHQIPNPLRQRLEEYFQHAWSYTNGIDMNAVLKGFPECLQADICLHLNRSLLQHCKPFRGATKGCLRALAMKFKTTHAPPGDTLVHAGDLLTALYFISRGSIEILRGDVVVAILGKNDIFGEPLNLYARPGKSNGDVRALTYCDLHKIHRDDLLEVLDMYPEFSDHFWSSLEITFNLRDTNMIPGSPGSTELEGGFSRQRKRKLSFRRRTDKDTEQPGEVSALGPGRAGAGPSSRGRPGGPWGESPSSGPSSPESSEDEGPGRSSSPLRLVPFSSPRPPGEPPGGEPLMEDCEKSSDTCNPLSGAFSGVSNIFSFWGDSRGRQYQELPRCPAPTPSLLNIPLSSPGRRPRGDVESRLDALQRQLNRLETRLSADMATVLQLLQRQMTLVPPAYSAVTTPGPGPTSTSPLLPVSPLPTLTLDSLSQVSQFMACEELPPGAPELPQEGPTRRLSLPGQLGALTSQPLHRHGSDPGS

The test concerns the target human ether-à-go-go-related gene (hERG) potassium channel (human, UniProt Q12809). In words: primary screen, population patch clamp on CHO cells stably expressing hERG; higher = less effect of the substance.
In the case of `O=C(Nc1cccc(Cl)c1)C1CCN(C(=O)c2cccs2)CC1`, the “hERG current change (%, negative = inhibition) at 10uM” value is listed as -16.8%.
With `C=CCN1C(=O)C(C)(C)N(C(=O)c2cccc([N+](=O)[O-])c2)c2ccccc21` the figure was -16.4%; with `O=C(OC(C(=O)NCc1cccs1)c1ccccc1F)c1ccco1` (centres unmarked), 20.5%; with `Nc1cc(-c2nn[nH]n2)ccc1F`, 11.6%.
With `OCCC1CN(Cc2ccc3c(c2)CCO3)CCN1C1CCCC1` (centres unmarked) the figure was -12.7%; with `Cn1ncc(Cl)c1C(=O)N1CCN(c2cccc(Cl)c2)CC1`, -8.7%.
With `O=C(Nc1cc(Cl)ccc1O)c1cc(-c2ccco2)on1` the figure was 8.36%.
`CN1CCN(C(=O)CCN2C(=O)/C(=C/c3cccc(Br)c3)SC2=S)CC1`: the “hERG current change (%, negative = inhibition) at 10uM” value is given as 11.4%.
With `O=C(NN1C(=O)c2ccccc2NC1c1ccc([N+](=O)[O-])o1)c1ccccc1` (centres unmarked) the figure was -9.78%; with `CCOC(=O)c1c(C)[nH]c(C(=O)COC(=O)C23CC4CC(CC(Cl)(C4)C2)C3)c1C`, 11.6%; with `O=S(=O)(/C=C/c1cccc(Br)c1)N1CCOCC1`, -6.85%.
With `CC1CN(CCCCSc2ccc(Cl)cc2)CC(C)O1.O=C(O)C(=O)O` (centres unmarked) the figure was -31.6%; with `CCOC(=O)CSc1nnc(-c2ccco2)n1-c1ccccc1`, -27.6%.
With `Cn1c(=O)cc(OCC(=O)N2CCN(c3ccccc3F)CC2)c2ccccc21` the figure was -17.5%.
For `Cc1nn(-c2cccc([N+](=O)[O-])c2)c(N)c1-c1ccccc1`, the “hERG current change (%, negative = inhibition) at 10uM” value is listed as -68.7%.
With `COc1ccc(CN2CCN(CCCc3ccccc3)C(CCO)C2)c(O)c1` (centres unmarked) the figure was -83.1%.
On to `O=C(CCCN1C(=O)c2ccccc2C1=O)NCC1CCCO1` (centres unmarked), for which the “hERG current change (%, negative = inhibition) at 10uM” value was 12.2%.
With `O=C1C(C=NCc2ccncc2)=C(O)c2ccccc21` the figure was -9.12%; with `Cn1cc(CN2CCC(CO)(CCCc3ccccc3)CC2)c(-c2ccccc2)n1`, -66.3%; with `CCOCCCNc1nc2nc3ccc(C)cn3c(=O)c2cc1C(=O)NCC1CCCO1` (centres unmarked), -77.7%.
Regarding `CCOC(=O)CN(C(=O)CSc1nnc(Cc2ccccc2)n1-c1ccc(C)cc1)c1ccccc1`, the “hERG current change (%, negative = inhibition) at 10uM” value is -59.2%.
In the case of `Cc1ccc(C(=O)CCC(=O)Nc2cccnc2)cc1C`, the “hERG current change (%, negative = inhibition) at 10uM” value is 12.4%.
For `CCC(C)(C)n1nnnc1C(c1ccc(C)cc1)N1CCN(Cc2ccc3c(c2)OCO3)CC1` (centres unmarked), the “hERG current change (%, negative = inhibition) at 10uM” value is given as -50.3%.
With `COc1cc2c(cc1OC)CN(C(=O)COc1ccc(C)c(C)c1)CC2` the figure was -11.9%.
Take `Cc1cccc2sc(N(CCCN(C)C)C(=O)c3cc4ccccc4oc3=O)nc12.Cl`: the “hERG current change (%, negative = inhibition) at 10uM” value is listed as -54.6%.
With `O=C(c1ccc([N+](=O)[O-])cc1)N1CCC(n2nnc3cc(F)ccc32)CC1` the figure was -71.9%; with `Cn1c(=O)c2[nH]c(COc3ccc(C(C)(C)C)cc3)nc2n(C)c1=O`, -55.1%; with `Cc1cccc(OCC(=O)N2CCN(c3nnc(-c4ccccc4)c4ccccc34)CC2)c1`, -69.7%.
With `CCCCc1nc2cc(C(=O)NCc3ccccn3)ccc2o1` the figure was 2.61%; with `CCn1cc(C(=O)NC(C)C)c(=O)c2cc(F)c(N3CCN(C(=O)c4ccco4)CC3)cc21`, -34.6%.
With `O=C(CNc1cccc(S(=O)(=O)N2CCCCC2)c1)Nc1cccc(F)c1` the figure was -9.9%.
On to `CN(Cc1c(C(=O)N/N=C/c2ccccc2)nnn1-c1nonc1N)C1CCCCC1`, for which the “hERG current change (%, negative = inhibition) at 10uM” value stood at 8.4%.
With `O=C(Nc1ccccc1)c1cc(S(=O)(=O)Nc2cccnc2)ccc1Cl` the figure was -3.06%; with `CN(C)CCNc1oc(COc2ccc(Cl)cc2Cl)nc1C#N`, 15.3%.
With `S=C(NCCc1ccccc1)NCCc1cnc[nH]1` the figure was -4.01%; with `O=S(=O)(c1ccc(N2CCN(Cc3ccc4c(c3)OCO4)CC2)nc1)N1CCOCC1`, -32.1%.
With `CC(C)c1ccccc1NS(=O)(=O)c1cccs1`, the “hERG current change (%, negative = inhibition) at 10uM” value is reported as 17.8%.
With `Cc1ccc(OCC(=O)N2CCc3ccccc3C2)cc1` the figure was -3.37%; with `COCCN1C=C(C(=O)OC)C(c2ccccc2C(F)(F)F)C(C(=O)OC)=C1`, -8.36%; with `Cl.O=C(c1ccccc1)c1coc2ccc(O)c(CN3CCOCC3)c12`, -60.7%.
With `COc1ccc(CCN(C)C(=O)C2CCCN(Cc3ccc(OC)c(OC)c3)C2)cc1OC.O=C(O)C(=O)O` (centres unmarked) the figure was -3.31%; with `O=C(CCNC(=O)c1ccco1)NCCc1ccc(Cl)cc1`, -1.83%.
With `O=C(NCc1ccccc1)c1ccc(N2CCC3(CC2)CC(c2ccc(Cl)cc2)=NO3)c([N+](=O)[O-])c1` the figure was 11.6%; with `Cc1ccc(N(CC(=O)N/N=C/c2cccnc2)S(=O)(=O)c2ccccc2)cc1`, -52%; with `COc1cc2c(cc1OC)CN(CCC(=O)c1ccc(Br)cc1)CC2`, -66.9%.
As for `O=C(c1ccc([N+](=O)[O-])cc1)N(Cc1cccs1)C1CCS(=O)(=O)C1` (centres unmarked), the “hERG current change (%, negative = inhibition) at 10uM” value is recorded as -50%.
In the case of `CCC1(c2ccccc2)NC(=O)N(CC(=O)Nc2cc(S(=O)(=O)N3CCCCC3)ccc2OC(C)C)C1=O` (centres unmarked), the “hERG current change (%, negative = inhibition) at 10uM” value came out at -5.02%.
For `CCC(=O)NCCCc1nc(-c2ccccc2)no1`, the “hERG current change (%, negative = inhibition) at 10uM” value was 5.95%.
On to `Cc1ccc(Nc2nnc(SCC(=O)Nc3ccccc3[N+](=O)[O-])s2)cc1`, for which the “hERG current change (%, negative = inhibition) at 10uM” value came out at 7.88%.
Consider `COc1ccc(CCNC(=O)CCC(=O)Nc2nnc(C(C)C)s2)cc1OC`, for which the “hERG current change (%, negative = inhibition) at 10uM” value is 10.4%.
With `O=C(Cc1ccc([N+](=O)[O-])cc1)N/N=C/c1ccco1` the figure was -15.3%.
With `CCCc1cc(=O)[nH]c(SCC(=O)Nc2nc3ccc(OCC)cc3s2)n1` the figure was 22.8%; with `Cc1ccc(S(=O)(=O)c2nc(-c3ccccc3)oc2N2CCC(C(N)=O)CC2)cc1`, -26.3%; with `Cn1cc(-c2nnnn2-c2ccccc2)c(=O)c2ccccc21`, -8.94%.
With `Cn1c(SCC(=O)Nc2ccc3nc(SCC(=O)NC4CC4)sc3c2)nnc1-c1ccccc1` the figure was -5.5%; with `COCC(=O)N(C)c1nnc(-c2ccc([N+](=O)[O-])cc2)s1`, 6.65%.
`O=C(Nc1cc(C(F)(F)F)ccc1Cl)C(Sc1cccc[n+]1[O-])c1ccccc1` (centres unmarked): the “hERG current change (%, negative = inhibition) at 10uM” value is given as -14.5%.
As to `CCN(CC(=O)Nc1ccc(OC)cc1)CC(=O)Nc1ccc(Br)cc1F`, the “hERG current change (%, negative = inhibition) at 10uM” value was -67.4%.
With `Clc1ccc(SCCn2ccnc2)cc1` the figure was -1.48%; with `Cc1c(C(=O)Oc2cccc3cccnc23)oc2ccccc12`, -4.01%; with `Cc1cccc(N(C)c2cc(C)nc3nc(C)nn23)c1`, -15.8%.
With `Cn1c2ccccc2c2ncn(Cc3ccc(F)cc3)c(=O)c21` the figure was 8%; with `CCOc1cc(/C=C/c2cccc[n+]2C)ccc1O.[I-]`, 24.7%; with `CC12CCC(C(=O)Nc3ccccc3Cl)([C@H](Br)C1=O)C2(C)C` (some centres unmarked), 15.9%.
With `O=C(CCN1C(=O)/C(=C/c2ccco2)SC1=S)Nc1ccc(C(=O)O)c(O)c1` the figure was 25.1%.
On to `C=CCc1c(C)nc(SC(C)C)[nH]c1=O`, for which the “hERG current change (%, negative = inhibition) at 10uM” value was -2.85%.
`CCCCN(CCCC)CCCNC(=O)C1CC(c2cc(C(F)(F)F)cc(C(F)(F)F)c2)=NO1` (centres unmarked): the “hERG current change (%, negative = inhibition) at 10uM” value is on record as 3.86%.
With `COc1ccc(C[C@@H]2CN3C(=NC[C@@H]3Cc3ccc(O)cc3)N2C[C@H](C)NC(=O)CCC2CCCCC2)cc1` the figure was -80.6%.
With `COc1ccccc1N1CCN(C(=O)C(C)CS(=O)(=O)c2ccc3c(c2)NC(=O)CS3)CC1` (centres unmarked) the figure was 4.07%.
With `COCCOC(=O)c1c(N)n(Cc2ccc(OC)cc2)c2nc3ccccc3nc12` the figure was -75.4%; with `CCOc1ccc(N2CC(C(=O)Nc3ccccc3C(=O)NC3CC3)CC2=O)cc1` (centres unmarked), -76.7%; with `CC(C)Cn1nc(-c2ccccc2)c2ccccc2c1=O`, 20.1%.
For the molecule `COc1ccc(NS(=O)(=O)c2ccc(C(=O)N3CCN(Cc4ccccc4)CC3)cc2)cc1`, the “hERG current change (%, negative = inhibition) at 10uM” value came out at -17.1%.
With `c1ccc(-c2ccc(-c3ccccn3)s2)nc1` the figure was -8.87%.
`O=C(CSCc1ccccc1)Nc1ccccc1`: the “hERG current change (%, negative = inhibition) at 10uM” value is 8.79%.
As to `CC(O)CNCCNCc1c(OCc2ccccc2)ccc2ccccc12.Cl` (centres unmarked), the “hERG current change (%, negative = inhibition) at 10uM” value is recorded as -34.6%.
With `CCOC(=O)c1c(C)cc(C)n2c1nc1ccccc12` the figure was -38.8%; with `CC(=O)N1CCN(Cc2nc3cc([N+](=O)[O-])ccc3n2C)CC1`, -4.94%.
For `Oc1ccc(/C=N/Nc2nc(N3CCCC3)nc(N3CCCC3)n2)cc1O`, the “hERG current change (%, negative = inhibition) at 10uM” value is on record as 2.71%.
Regarding `O=C(c1cc(COc2ccc(F)cc2Cl)on1)N1CCCCCCC1`, the “hERG current change (%, negative = inhibition) at 10uM” value is recorded as 0.909%.
With `N=C1C(c2nc3ccccc3[nH]2)=C(O)CN1NC(=O)c1c[nH]c2ccccc12` the figure was 17%.
Turning to `CN(C)Cc1nc2c(c(=O)[nH]1)C1(CCCCC1)Cc1ccccc1-2`, the “hERG current change (%, negative = inhibition) at 10uM” value worked out at -11.7%.
With `COC(=O)CSc1cc(C)nc2ccc(OC)cc12` the figure was 1.44%.
For `COC(=O)C1=C(c2c(C)noc2C)C[C@@H]2CC[C@H]1N2C(=O)NCc1ccco1`, the “hERG current change (%, negative = inhibition) at 10uM” value stood at 19%.
With `Cc1ccccc1-c1nc(CN2CCC(C(=O)N3CCN(c4ccccn4)CC3)CC2)c(C)o1` the figure was -62%; with `CCCNc1c(NS(=O)(=O)c2c(F)c(F)c(F)c(F)c2F)c(=O)oc2ccccc12`, -7.27%.
With `Cc1ccc(-n2c(O)c(/C=N/c3ncc(Br)cc3Br)c(=O)[nH]c2=O)cc1` the figure was 2.79%.
For the molecule `O=C(c1ccccc1[N+](=O)[O-])N1CCC2(CC1)OCCO2`, the “hERG current change (%, negative = inhibition) at 10uM” value came out at 3.53%.
With `CCC(C)N(C(=O)COc1ccccc1C(=O)NCc1ccccc1)C1CCS(=O)(=O)C1` (centres unmarked) the figure was -39.2%.
